Compounds with a hit are over-represented: about 2.7% of the library has one in this group of screens.
GLP-1R inv ag: GLP-1 receptor (human) inverse agonism | P43220 | HEK293 GLP-1R CRE-luciferase, luminescence, 24 h; GLP-1R form is constitutively active | Potency, µM (highest dose often 38.3 µM), inactives show at the top dose activity change, negative = inhibition, usual class: inhibitors | 410,000 compounds, 1.6% hits | AID 624417; further: on the % scale 0 is the no-effect control and ±100 the full control effect; nearly all actives have a fitted effect of over 55% in size
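Using stably transfected HEK293 (constitutively active GLP-1R, cAMP-luciferase reporter), compounds were incubated 24 hr and luciferase measured by luminescence.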
IDH1 R132H inh: inhibitors of human mutant IDH1 R132H; 390,000 compounds, 0.093% hits; Potency, µM (highest dose often 76.6 µM), for inactives: at the highest dose activity change, negative = inhibition, actives largely listed as inhibitors; O75874; IDH1-R132H enzyme, NADPH consumption, diaphorase/resazurin fluorescence; further: on the % scale 0 is the no-effect control and ±100 the full control effect; nearly all actives have a fitted effect of over 65% in size
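IDH1-R132H (0.5 ug/mL) preincubated 30 min with compound, then NADPH (0.016 mM) and alpha-KG (2 mM) added; 80 min at RT, pH 7.5. Remaining NADPH coupled via diaphorase/resazurin to fluorescence (540/590 nm); concentration-response curves normalized to no-enzyme control.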
GLP-1R agonist: activates the human GLP-1 receptor | P43220 | HEK293 GLP-1R CRE-luciferase, luminescence, 4-6 h; cells express a hypersensitive GLP-1R form | Potency, µM (doses to about 45.6 µM), without a hit: at the top dose activation, usual class: activators | 380,000 compounds, 0.007% hits | AID 624172; further: % of control where 0% means no effect
rTrxR1 inhibitor: blocks rat thioredoxin reductase 1; AID 588453; recombinant rTrxR1, NADPH fluorescence consumption, selenite substrate; Potency, µM (doses to about 114 µM), inactives show at the highest dose activity change, negative = inhibition, hits mostly inhibitors; O89049; 390,000 compounds, 1% hits; further: on the % scale 0 is the no-effect control and ±100 the full control effect; nearly all actives have a fitted effect of over 65% in size
Target sequence (O89049 whole entry, looked up): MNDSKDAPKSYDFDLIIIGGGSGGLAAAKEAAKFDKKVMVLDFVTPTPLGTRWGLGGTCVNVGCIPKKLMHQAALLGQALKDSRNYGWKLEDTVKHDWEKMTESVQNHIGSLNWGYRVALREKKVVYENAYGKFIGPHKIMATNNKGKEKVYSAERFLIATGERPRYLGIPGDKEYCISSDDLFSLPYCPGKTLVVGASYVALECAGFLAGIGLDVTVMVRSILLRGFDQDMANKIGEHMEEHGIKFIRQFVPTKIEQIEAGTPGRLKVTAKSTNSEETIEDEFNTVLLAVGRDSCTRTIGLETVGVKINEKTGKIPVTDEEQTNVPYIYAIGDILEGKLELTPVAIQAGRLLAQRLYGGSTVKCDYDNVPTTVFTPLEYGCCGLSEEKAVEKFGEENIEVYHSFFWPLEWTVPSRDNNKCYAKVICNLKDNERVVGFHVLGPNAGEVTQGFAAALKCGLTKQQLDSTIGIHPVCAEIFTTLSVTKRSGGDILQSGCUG
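Rat TrxR1 (90 nM in the dispensed reagent) was pre-reduced with 400 uM NADPH for 5 min at room temperature, then incubated with compound for 15 min. After 400 uM selenite was added, NADPH fluorescence (Ex 340/Em 450 nm) was followed for 8 min.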
HEK293 tox: cytotoxicity counter-screen for GLP-1 receptor inverse agonists; HEK293 cAMP-luciferase reporter cells, luminescence, 24 h; Potency, µM (top dose mostly 38.3 µM), inactives show top-dose activity change, negative = inhibition, actives largely listed as inhibitors; 410,000 compounds, 0.13% hits;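 further: loss of luciferase light is scored as toxicity; on the % scale 0 is the no-effect control and ±100 the full control effect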
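Step one: seed cells (200 cells/uL, DMEM with 10% Nu serum, 1% pen-strep). Step two: 12-hour incubation at 37 deg C. Step three: pin 23 nL compound, incubate 24 hr. Step four: add luciferase reagent, read luminescence 12 min later.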
TrxR1 substrate: is turned over as a substrate by rat TrxR1. Potency, µM (top dose mostly 114 µM), inactives show at the top dose activity change, negative = substrate turnover. 390,000 compounds, 0.01% hits. purified TrxR1 substrate turnover, NADPH consumption readout; further: on the % scale 0 is the no-effect control and ±100 the full control effect; nearly all actives have a fitted effect of over 50% in size
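Rat TrxR1, dispensed at 90 nM, was prereduced with 400 uM NADPH (final) for 5 min at ~22 deg C, then incubated with compound 15 min before 400 uM selenite. A first-read NADPH fluorescence drop versus no-compound background flagged substrates.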
An asterisk follows results filed as active; ? = inconclusive; . = not tested or not shown; [ ] = another dose, or the depositor's remark. The call rests on the fitted dose curve; in most records, active means well fitted curve in the direction sought with a large enough effect; inconclusive means small, poorly fitted or top-dose-only effect, or another doubt; inactive means no such curve, though single readings can be large; an effect the other way counts as inactive or inconclusive. Potency means the concentration at half of the fitted maximal effect.

SMILES	GLP-1R inv ag	IDH1 R132H inh	GLP-1R agonist	rTrxR1 inhibitor	HEK293 tox	TrxR1 substrate
Cc1ccc(-c2nc3c(cnn3-c3ccccc3)c(=O)n2-c2cccc(Cl)c2)cc1	4.5µM*	16%	.	27%	-2%	17%
COc1ccc(C(CNC(=O)c2ccc(OCc3ccccc3)cc2)N2CCOCC2)cc1 (stereo unspecified)	?	3%	3%	10%	-10%	-3%
Cc1cccc(C(=O)Oc2ccc(/C=N/NC(=O)c3cc(O)cc(O)c3)cc2)c1	10µM*	3%	-34%	-10%	-12%	-13%
CC1CCCC(C)N1C(=O)c1ccccc1Nc1ccc(SC(F)F)cc1 (stereo unspecified)	5.6µM*	1%	1%	-16%	-16%	-13%
CC(C)=C[C@H]1C[C@H](C)[C@H]2CC[C@H](C)c3c(O[C@@H]4OC[C@@H](O)[C@H](O)C4O)c(O)c(C)c1c32 (stereo partly specified)	10µM*	-8%	1%	10%	-25%	-5%
Cc1cccc(C)c1OCCNC(=O)OCc1ccccc1	11µM*	5%	9%	7%	-8%	8%[0.0914 µM]
O=C(NC1CCCC1)c1cccc(Oc2ccccc2)c1	10µM*	20%	21%	16%	-3%	1%
Cc1ccc(CN2C(=O)SC(Nc3ccc(Cl)cc3)C2=O)cc1 (stereo unspecified)	?	-23%	.	1%	-1%	-2%
O=c1c2ccccc2cnn1Cc1ccc(Cl)c(Cl)c1	10µM*	10%	34%	10%[57.1 µM]	12%	-13%[57.1 µM]
CN1CCN(c2ccc(-c3cccc(NC(=O)COc4ccccc4)c3)nn2)CC1	11µM*	1%	-3%	-6%	-10%	-8%
CCN(c1ccc(C)cc1)S(=O)(=O)c1nnc(NC(=O)c2ccco2)s1	?	0%	-5%	56µM*	-5%	-4%
CCCCCCCCN1C(=O)[C@H](CC(=O)NCCCCc2ccccc2)C[C@@]2(C(=O)OCC)CCCC=C12	7.1µM*	.	0%	.	-3%	.
O=C(N/N=C/c1ccco1)c1cccc(N2CCCC2=O)c1	-3%	10%	-1%	-5%	-7%[1.53 µM]	-2%
O=C(C[N+]12CN3CN(CN(C3)C1)C2)c1ccc(I)cc1	.	.	.	-23%	.	2%
CCOc1ccc(OCc2ccc(C(=O)NN=Cc3ccc[nH]3)cc2)cc1	?	3%	-17%	14%	2.2µM*	-1%
COC(=O)c1cc2c(-c3ccccc3)cc3ccccn3c-2c1C(=O)OC	7.9µM*	-1%	14%	-17%	?	-15%
Cc1ccc(CN(C(=O)COc2ccc(C(C)C)cc2)C2CCS(=O)(=O)C2)o1 (stereo unspecified)	?	0%	.	?	-10%	-9%
Cc1ccc(CNC(=O)c2cc3sccc3n2Cc2ccc(F)cc2)cc1	-11%	9%	-7%	12%	3%	-4%
C=C(CCO)C1=CCN(S(=O)(=O)C(C)(C)C)[C@H]1CCO	9%	9%	-5%	-11%	-9%	-3%
COc1ccccc1N1CCN(CCNC(=O)Nc2cccc(C)c2C)CC1	3.2µM*	3%	-8%	-14%	-14%	-11%
O=C(COC(=O)/C=C/c1ccco1)Nc1ncc(Cl)cc1Cl	-5%	-5%	6%	50µM*	-25%	-5%
O=[N+]([O-])c1cnc(Sc2ccncn2)s1	?	-4%	-7%	?	2.8µM*	-11%
COc1ccc(C(CNC(=O)c2cccc(NS(=O)(=O)c3ccc(C)c(F)c3)c2)N(C)C)cc1 (stereo unspecified)	11µM*	-8%	10%	3%[57.1 µM]	-18%	0%[57.1 µM]
CCOC(=O)c1c(NC(=O)CSc2nnc(-c3c[nH]c4ccccc34)n2C)sc2c1CCCC2	3%	0%	-4%	38%	-6%	-7%[57.1 µM]
Cc1ccc(C)c(OCc2cc(C(=O)N3CCN(C(=O)c4ccco4)CC3)no2)c1	-25%	-1%	1%	?	10%	-2%
SMILES	GLP-1R inv ag	IDH1 R132H inh	GLP-1R agonist	rTrxR1 inhibitor	HEK293 tox	TrxR1 substrate
Cn1c(=O)c2[nH]c(N=NN3CCCCC3)nc2n(C)c1=O	11%	5%	13%	-6%[57.1 µM]	-7%	-2%[2.29 µM]
CCOC(=O)c1ccc(NC(=O)/C=C/c2cccs2)cc1	?	0%	13%	-35%	-22%	79µM*
O=C(NCCn1cc(SCc2ccc(F)cc2)c2ccccc21)c1ccccc1F	7.9µM*	17%	0%	6%[57.1 µM]	-11%	4%[57.1 µM]
CCN(C(=O)c1cc2c(s1)-c1ccccc1OC2)c1cc(Cl)ccc1OC	?	12%	.	56%	-1%	23%
CCC1CN(C(=O)N2CCC(C(=O)NCc3cccc(C)c3)CC2)c2ccccc2O1 (stereo unspecified)	-3%	-11%	.	18%	7%	13%[11.4 µM]
COc1ccc(S(=O)(=O)N(C(=O)c2ccncc2)c2ccc3oc4c(c3c2)CCCC4)cc1	10µM*	6%	-14%	4%	?	-3%
COC(=O)N1C(=O)[C@](Cc2ccccc2)(c2ccccc2)N1C(=O)OC	-1%	-8%	-1%	4µM*	-5%	-4%
COc1coc(C(O)C[N+](=O)[O-])cc1=O (stereo unspecified)	?	0%	1%	50µM*	0%	5%
CC(c1ccccc1)C1CC(=O)N(Cc2ccco2)C1=O (stereo unspecified)	1%	-2%	0%	40µM*	2%	3%
CCc1ccccc1NC(=O)Cn1nnc2sc3c(c2c1=O)CCC(C(C)(C)C)C3 (stereo unspecified)	11µM*	.	.	8%	-14%	-8%
COc1ccccc1CCNC(=O)c1ccc(-c2nc(CSc3ccc(C)cc3)c(C)o2)cc1	10µM*	30%	.	14%	11%	-2%
COc1ccc(S(=O)(=O)Nc2ccc(Nc3ccccc3)cc2)cc1	7.1µM*	-2%	0%	16%	-3%	-7%
O=C(COc1ccc([N+](=O)[O-])cc1)N1CCC(c2nc3ccccc3s2)CC1	?	-13%	.	15%	3%	-3%
COCCN1C(=O)N(c2cccc(OC)c2)C(=O)C1CC(=O)Nc1ccccc1 (stereo unspecified)	1%	0%	.	-7%	3%	-2%
CC(C)C[C@@H](CN1CCC[C@H]1CN1C(=O)C(=O)NC[C@@H]1Cc1ccccc1)N1C[C@H](Cc2ccc(O)cc2)N(CC2CCCCC2)C(=O)C1=O	-9%	.	-5%	.	-6%	.
COCCc1nn2c(=O)cc(COC(=O)c3ccc4c(c3)OCO4)nc2s1	8%	13%	.	11%[57.1 µM]	-1%	4%[57.1 µM]
C[C@@]12C(=O)OC(=O)[C@]1(C)C1CCC2O1	1.8µM*	-7%	-10%	-5%	?	-4%
Cc1cc(C)n2c(NCc3ccccc3)c(-c3cc4ccccc4o3)nc2n1	-26%	.	14%	.	4%	.
